Assay outcomes deposited in PubChem BioAssay by Sanford-Burnham Center for Chemical Genomics.
Shown are actives, neighbours in structure and some others; about 2.7% of the full set was active somewhere.
NadD block = inhibitors of S. aureus NadD, primary screen, biochemical, colorimetric, uHTS; purified NadD enzyme, colorimetric absorbance read-out; 360,000 compounds, 0.78% hits; inhibition, % at 20 µM; Nicotinate-nucleotide adenylyltransferase NadD (Staphylococcus aureus N315); in the data active = inhibition above about 26%
MPTP inh = mitochondrial permeability transition pore inhibitors, primary screen, biochemical, isolated mouse mitochondria, absorbance; AID 602449, 2012; Ca2+ swelling absorbance, 30 min; 360,000 compounds, 1.4% hits; inhibition, % at 10 µM;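 active = inhibition of 50% or more, scaled per plate between neutral and stimulator controls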;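 note: 0% = DMSO wells given calcium and 100% = 1 mM EGTA wells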
aDG glyco up = activators of alpha-DG glycosylation, primary screen, uHTS, Pro5-aDG cells, AlphaScreen; alpha-DG glycosylation AlphaScreen (IIH6); 0% Pro5, 100% B10-LARGE cell signal; activation, % at 10 µM; 360,000 compounds, 0.22% hits;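 active = activation of at least 8% versus controls, or a plate z-score of at least 8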;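 note: Pro5 are CHO cells carrying HIG-tagged alpha-DG that lacks glycosylation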
H9c2 TAG inh = inhibitors of triacylglycerol accumulation, primary screen, cell-based, uHTS, fluorescence, H9c2. H9c2 cells, Nile Red lipid (TAG) fluorescence; cells loaded with 200 µM oleic acid. inhibition, % at 12.5 µM. 230,000 compounds, 0.66% hits. AID 651582, 2012;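 active = pattern-corrected inhibition of lipid staining of at least 50% with the nuclear-stain viability signal not falling by more than 50%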;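 note: 0% = DMSO wells and 100% = triacsin C control wells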
NadD conf = inhibitors of S. aureus NadD, confirmation, biochemical, colorimetric, single concentration | shares compounds with NadD block | purified S. aureus NadD, colorimetric enzyme assay | inhibition, % at 20 µM | 2,000 compounds, 13% hits | AID 624309, 2012; in the data active = inhibition mostly above about 42%, no sharp cut-off; inactive = mostly below about 42%
The depositor's hits bear a star; nt = not tested or not shown.

SMILES | NadD block | MPTP inh | aDG glyco up | H9c2 TAG inh | NadD conf
Fc1ccc(C2CCNCC2COc2ccc3c(c2)OCO3)cc1 (configuration not stated) | -4.5 | 2.7 | 0.4 | nt | nt
Cc1nn(-c2ccccc2)c(N2CCCC2)c1/C=N/Nc1ccc(S(=O)(=O)Nc2ccccc2)cc1[N+](=O)[O-] | 46.8* | 7.2 | -0.4 | nt | 22.2
O=c1/c(=C\c2cccc(O)c2)sc2nc(-c3ccccc3)c(-c3ccccc3)n12 | 34.7* | 9.8 | 0.2 | 7.4 | -0.7
Cc1ccc(-c2nnn(CC(=O)N(CC(=O)NC3CCCCC3)c3ccccc3F)n2)o1 | -14.3 | -1.7 | 1.1 | nt | nt
Cc1ccccc1NC(=O)Cc1nc(COC(=O)c2ccc(S(C)(=O)=O)c([N+](=O)[O-])c2)cs1 | 17.2 | -0.2 | -0.3 | 4.1 | nt
O=C(c1ccc2snnc2c1)N1CCCCC1 | 51.7* | -0.4 | -0.1 | -5.5 | 1.3
CCOC(=O)c1ccccc1-c1csc(N)n1 | -1.1 | 0.1 | 0.0 | nt | nt
Cc1ccc([N+](=O)[O-])cc1NC(=S)NC(=O)C(C)(C)C | -5.4 | -0.3 | 0.1 | nt | nt
CCC(=O)N1CCc2cc(S(=O)(=O)CCC(=O)N(C)c3ccc(OC)cc3)ccc21 | 2.5 | -1.0 | -0.1 | nt | nt
O=c1[nH]c2ccc(Cl)cc2c(-c2ccccc2)c1SC(=S)N1CCCCC1 | 37.1* | 1.4 | -0.1 | -13.2 | 6.6
Cc1ccc(-c2ccc(/C=N\NC(=O)c3cc4c(ccc5ccccc54)o3)o2)cc1[N+](=O)[O-] | 44.5* | -0.7 | -0.8 | 63.6* | 10.3
O=C(Nc1ccc(S(=O)(=O)Nc2nccs2)cc1)/C(=C/c1ccccc1Cl)NC(=O)c1ccccc1 | 39.2* | 3.1 | -0.4 | nt | 55.7*
Fc1cccc(NC(=S)Nc2cccc3ccccc23)c1 | 5.8 | 11.1 | 0.0 | -4.6 | nt
Cc1ccc(-c2cc(-c3ccc(F)cc3)c(C#N)c(N)n2)o1 | 64.8* | 8.3 | 0.2 | nt | 8.9
O=C(Nc1nnc(-c2ccc3c(c2)OCCO3)o1)c1ccc(Cc2ccccc2)cc1 | 48.3* | 0.6 | 0.0 | 9.6 | 7.9
C=CCNC(=O)C1CC1(c1cccc(C)c1)c1cccc(C)c1 (configuration not stated) | -2.7 | 1.5 | 0.0 | 6.7 | nt
CCOc1ccc2c(ccc(/C=C/c3cc(C)c4cccnc4c3O)[n+]2C)c1 | 55.1* | 19.8 | -0.3 | -25.5 | 88.7*
O=C(CCNS(=O)(=O)c1ccc(F)cc1)N1CCN(c2ncccn2)CC1 | 1.6 | -1.7 | 0.4 | 1.6 | nt
Cc1nc(NCCc2cnc[nH]2)c2oc3ccccc3c2n1 | -5.2 | -2.7 | 0.1 | nt | nt
O=C(N/N=C/c1ccc(-c2ccc(Cl)c(C(=O)O)c2)o1)c1cc2c(ccc3ccccc32)o1 | 39.1* | 6.3 | 0.2 | 0.3 | 51.5*
O=C(COC(=O)C1CCC1)NCc1ccc(F)cc1 | 0.5 | -0.3 | -0.2 | -0.8 | nt
CC(=O)N1CCC(c2nc3ccccc3n2C(C)C(=O)NCc2ccccc2)CC1 (configuration not stated) | nt | 0.9 | 1.3 | nt | nt
COc1ccc(-c2nc(NC(=O)c3ccc(OCC(=O)Nc4ccc(F)cc4)c(OC)c3)sc2C)cc1 | 25.8 | -0.8 | 1.6 | nt | nt
CN1CCN(Cc2cn(C)nc2-c2ccccc2F)CC1c1ccccc1 (configuration not stated) | 0.7 | 3.5 | -0.1 | -3.2 | nt
Cc1ccc(NC(=O)C2(C)CCN2C(=O)Cc2cc(F)ccc2F)cc1 (configuration not stated) | -2.7 | -1.7 | 0.1 | -16.9 | nt
SMILES | NadD block | MPTP inh | aDG glyco up | H9c2 TAG inh | NadD conf
O=C(N/N=C/c1ccccc1Cl)c1nc2ccc([N+](=O)[O-])cc2c(=O)[nH]1 | 35.9* | 3.9 | 0.0 | 4.3 | 42.4
Cn1c(CC(=O)Nc2ccc(Cl)c(Cl)c2)n[nH]c1=S | -0.6 | -0.2 | -0.1 | 1.3 | nt
CC(C)CNC(=O)C1(C)CCCN1C(=O)c1ccc2c(c1)CCO2 (configuration not stated) | -0.5 | -1.0 | 0.0 | -7.6 | nt
Cn1c(N)c(C(=O)Nc2ccc(-c3ccccc3)cc2)sc1=S | -6.7 | 1.1 | -0.2 | -2.3 | nt
O=C(CNc1ccc2ccccc2c1)N/N=C/c1cc2ccccc2nc1Cl | 40.1* | 1.7 | 0.4 | nt | 21.0
Nc1c(Cl)cc(C(=O)NC2CC2)cc1Cl | 1.0 | 0.0 | 1.7 | -3.6 | nt
O=C(COC(=O)c1cc(-c2ccco2)nc2ccccc12)NCc1ccccc1 | 45.7* | -3.3 | 0.1 | 9.7 | 19.0
COc1cccc(S(=O)(=O)N(C)C[C@H]2Oc3cc(Br)ccc3S(=O)(=O)N([C@@H](C)CO)C[C@H]2C)c1 | -4.6 | 0.0 | 0.0 | -25.0 | nt
CC(C)C[C@@H](CN1CCC[C@H]1CN1C(=O)C(=O)NC[C@@H]1Cc1ccccc1)N1C[C@H](Cc2ccccc2)N(CC2CCCCCC2)C(=O)C1=O | 39.6* | -4.0 | 0.2 | nt | 25.3
S=c1[nH]nc(-c2cc(-c3ccccc3)n[nH]2)n1/N=C/c1ccc(Br)s1 | 43.2* | 6.2 | -0.2 | 20.0 | 42.0
CN(C)/C=C1\C(=O)N(c2ccc(Cl)c(Cl)c2)CS1(=O)=O | 32.6* | 2.0 | -0.1 | nt | -1.1
c1ccc2oc(NC3=NCN(C4CCCCC4)CN3)nc2c1 | -7.9 | -1.8 | -0.2 | -4.3 | nt
N#CC1=C(S)N=C(N)C(c2nc(-c3ccccc3)cs2)C12CCCCC2 (configuration not stated) | 52.0* | -4.3 | -0.2 | 2.6 | 75.2*
CCCCc1cc(=O)oc2cc(O)cc(O)c12 | 5.4 | -0.9 | -0.3 | -3.6 | nt
Nc1c(Cl)cnn(-c2ccccc2)c1=O | -8.5 | 1.9 | 0.1 | 4.4 | nt
O=C(N/N=C/c1ccc(Cl)c([N+](=O)[O-])c1)c1cc(-c2ccc3c4c(cccc24)CC3)n[nH]1 | 51.2* | 2.1 | -0.3 | 23.3 | 0.9
O=C(O)CSc1c2c(nc3cc(C(=O)Nc4cccc(C(F)(F)F)c4)ccc13)CCC2 | 34.2* | -1.3 | 0.2 | nt | 31.0
CCc1ccc2[nH]c(=O)c(C3C(C#N)=C(N)Oc4c3ccc3cccnc43)cc2c1 (configuration not stated) | 38.3* | 6.0 | -0.2 | -27.2 | 8.7
Oc1cc(Nc2ccccc2)cc2cccnc12 | 0.6 | -0.2 | 3.3 | 5.1 | nt
